We go through 30 molecules from PubChem BioAssay AID504690 (Sanford-Burnham Center for Chemical Genomics, 2011).

About 2,700 (0.77%) of roughly 350,000 compounds were called active. Shown is part of a subset that was picked to be rich in actives. Unmarked numbers belong to inactive results.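 Rule for the calls: active = inhibition reaching at least a set limit at 20 µM in the primary screen (cut at about 59% in these data); inactive = the rest.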

The test system of this experiment is glucose-6-phosphate dehydrogenase-6-phosphogluconolactonase (Plasmodium falciparum 3D7). As to the kind of experiment: inhibition of malaria parasite G6PD (PfGluPho) – biochemical, fluorescence intensity, uHTS, primary screen (AID 504690).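 Note: 0% = DMSO wells with substrate and 100% = DMSO wells lacking glucose-6-phosphate.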 The note with it: PfGluPho enzyme, NADPH resazurin-diaphorase fluorescence; at 20 µM; hits give high values. A general note: Resazurin is reduced to fluorescent resorufin, in cell work by metabolically active cells.
On to `O=C1NC(=O)N(c2ccccc2)C(=O)/C1=C/c1ccc([N+](=O)[O-])s1`, for which the inhibition is 64.8% (active). Under `C[C@]12CCCCC1=CC(=O)C1C2CC[C@@]2(C)C1C[C@@H](F)[C@@H]2O` (stereo not given in full) stands -7.47%.

`C/C=C/CC1(CC)C(=O)NC(=S)NC1=O`: the inhibition is -4.76%. Consider `Nc1ccc(C(=O)N/N=C2/CN3CCC2CC3)cc1`, for which the inhibition was -10.7%. With `O=C1NC(=O)N(Cc2ccco2)C(=O)/C1=C\c1ccc(-c2ccc(F)cc2)o1` the figure was 72% (active); with `CCOP(=S)(OCC)SCOC(=O)NCC(=O)OC`, -4.03%.

With `Cc1cc(C)c2c(c1)NP(=S)(c1ccccc1)N2` (stereo not given), the inhibition was 63.6% (active). Regarding `COC(=O)C1=C(c2cccc(OCc3ccccc3)c2)C[C@@H]2CC[C@H]1N2C(=O)NCc1ccc(Br)cc1`, the inhibition was 9.43%. On to `COC(=O)N(c1ccc(OC)cc1)P1(=S)OCCC(C)O1` (stereo not given), for which the inhibition is 81.9% (active). Under `c1ccc(C(CN2CCCCC2)c2ccccc2)cc1` stands -1.44%; under `O=C(NCC(c1cccnc1)N1CCN(c2ccccc2)CC1)Oc1ccccc1` (stereo not given), 7.5%; under `CCOP(=O)(OCC)C(NC(=O)c1ccc(C)cc1)C(Cl)(Cl)Cl` (stereo not given), 1.69%. On to `O=C(CSC1c2ccccc2-c2ccccc21)N/N=C/c1ccccc1`, for which the inhibition is 62.4% (active). For the molecule `Nc1ccc(Cc2ccc(N)c(Cl)c2)cc1Cl`, the inhibition was -5.41%.

As for `C[C@@]1([C@@H](NP(=O)(c2ccccc2)c2ccccc2)c2ccccc2)C[C@H]1CCO`, the inhibition is -0.29%. Under `COc1cccc(-c2nc3ccc(N4CCN(C)CC4)cc3[nH]2)c1` stands 64.4% (active); under `N#Cc1ccc(Cn2cc(C(=O)c3ccco3)c3ccccc32)cc1`, 4.04%; under `CCOP(=S)(OCC)C(O)CCCCCn1c(=O)c(F)cn(C2CCCO2)c1=O` (stereo not given), 11.4%.

In the case of `COc1ccc2c(c1)NP(=S)(c1ccccc1)N2` (stereo not given), the inhibition is 46.5%. With `O=C(CN1CCCCC1)Nc1ccc(Br)cc1C(=O)c1ccccc1Cl` the figure was 0.87%.

Take `COc1cccc(N2C(=O)NC(=O)/C(=C\c3ccc([N+](=O)[O-])s3)C2=O)c1`: the inhibition is 56%. With `COc1ccc(N2C(=O)/C(=C/c3ccco3)C(=O)NC2=S)cc1` the figure was 23.2%; with `C=CCn1c(O)c(/C=N/N2CCOCC2)c(=O)[nH]c1=S`, -2.25%. `COc1ccccc1C1=NCc2nnc(CSC)n2-c2ccc(Cl)cc21`: the inhibition is -31.3%. Under `CCC1(C)CC(CCNCc2ccc(N(C)C)cc2)(c2ccc(F)cc2)CCO1` (stereo not given) stands -7.55%; under `O=C1NC(=O)N(c2ccc(F)cc2)C(=O)/C1=C/c1ccc2c(c1)CCCN2Cc1ccccc1`, 18.3%; under `CC(=O)OC1C2(CC3N4C(=O)C5(CO)SSC4(CC31O)C(=O)N5C)OC(C)C(C)(C)C2=O` (stereo not given), 19.4%.

On to `O=C1NC(=O)N(CCc2ccc(F)cc2)C(=O)/C1=C/C=C/c1ccccc1`, for which the inhibition is 4.03%. Under `CN1CCN(c2cc(N3CCNCC3)ccc2[N+](=O)[O-])CC1` stands 1.22%; under `CCOCCc1c(O)[nH]c(=S)[nH]c1=O`, 21.3%.

The inhibition is the change of the read-out against control, counted positive when it falls.
